Measured values reported in ChEMBL document CHEMBL3988442, “University of Dundee, Small-Polar-MMV Screening Library” (2021).
Among all 48,000 compounds or so, about 13,000 (27%) showed an effect of 50% or more. This is one part of the list.

These compounds were tested on Wolbachia pipientis (assay: Anti-Wolbachia Cell-Based Screen). Details: 5 µM.
Format: functional
Set-up: scale not given: in the data most compounds retested in dose-response had high values

| SMILES | Percent Effect [%] |
| --- | --- |
| CC(C)CNc1nccc(-c2cnc3sc(Cl)cn3c2=O)n1 | 98.56 |
| CC1CN(CC2CCCCC2)CCN1c1ccc2nncn2n1 (stereo unspecified) | -9.658 |
| OCc1cn([C@@H]2c3ccccc3C3(CCNCC3)[C@H]2O)nn1 | -1.268 |
| COCCOc1ncccc1C(=O)N1CCCC1Cn1cc(C)cn1 (stereo unspecified) | 71.82 |
| COCC(=O)N1CCC2(C1)c1ccccc1S(=O)(=O)N2CC1CC1 (stereo unspecified) | 95.12 |
| Cc1nc(O)cc(C2CCN(C(=O)CN(C)c3ccccc3)CC2)n1 | -2.835 |
| O=C(NCC1CN(c2ncccn2)Cc2nccn2C1)c1cccnc1.O=C(O)C(F)(F)F (stereo unspecified) | 8.129 |
| Cc1cccc(-n2nc(CC(C)C)nc2CCn2ccc(=O)[nH]c2=O)c1 | 22.44 |
| CNc1cncc(C2CCCN2C(=O)Cn2ccnc2C)n1 (stereo unspecified) | 100.6 |
| CCN(CC)S(=O)(=O)N1CCCC(c2nccn2Cc2cccnc2)C1 (stereo unspecified) | -1.362 |
| Cn1ncc2c(N3CCN(CCC(N)=O)CC3)nc(C3CCCC3)nc21 | 3.18 |
| Cc1cccc(CNCCOc2ccc(S(C)(=O)=O)cc2)c1 | 16.11 |
| CCCN1CCC(CC(=O)N2CCC(C(O)c3nccn3C)CC2)CC1 (stereo unspecified) | 109.9 |
| O=C(Cc1ccc2c(c1)OCCO2)NC1CCCC1 | -1.576 |
| O=C(c1noc2c1CCCC2)N1CCCC(c2nccs2)C1 (stereo unspecified) | 6.202 |
| O=C1CCNC(=O)N1CC(=O)N1CCC1c1ccc(F)cc1 (stereo unspecified) | 13.18 |
| Cc1cc(-c2cnn(CCNC(=O)CCn3cccn3)c2C2CC2)on1 | 139.3 |
| COCCCn1ccc(NC2CCOCC2)n1 | 12.54 |
| O=C(O)C(F)(F)F.O=C(O)C(F)(F)F.O=C(O)C(F)(F)F.c1cc(CN2CCOCC3(CCN(CC4CCOCC4)CC3)C2)ccn1 | -16.5 |
| COc1cccc(CNC(=O)NC2(c3nc(C)no3)CCCCC2)c1 | -3.756 |
| Cc1cnn(CCC(=O)N2CCC(Nc3cccnn3)CC2)c1 | 5.382 |
| CCOCCn1c(=O)[nH]c2cc(C(=O)N(C)Cc3nc(C)c[nH]3)ccc21 | -5.58 |
| O=C(NCCc1ccc2c(c1)OCO2)C1CCCN(Cc2ccco2)C1 (stereo unspecified) | -5.327 |
| CCOCCn1nc(C)cc1C(=O)N1CCN(C(C)C)C(CC)C1 (stereo unspecified) | 12.32 |
| Cc1cc(C(=O)NCc2ccc(F)cc2)c2c(C3CCCN3)noc2n1 (stereo unspecified) | 101.4 |
| OCc1cccc(CNCc2cccc3c2OCCO3)c1 | 91.71 |

| SMILES | Percent Effect [%] |
| --- | --- |
| CN1CCOCC12CCN(Cc1ccoc1)CC2.O=C(O)C(F)(F)F.O=C(O)C(F)(F)F | 109 |
| O=C(NCc1cc[nH]n1)NCC(c1ccccc1Cl)N1CCCC1 (stereo unspecified) | 3.552 |
| COC(=O)N1CCC(Nc2cccc(F)c2C(C)=O)C1 (stereo unspecified) | 18.09 |
| Cc1cc(C)n(CC2CN(CC(=O)NC(C3CC3)C3CC3)CCO2)n1 (stereo unspecified) | 97.21 |
| NC(=O)C1CCN(Cn2nc(-c3ccc(F)cc3)oc2=O)C1 (stereo unspecified) | 1.615 |
| COCCN(Cc1cnn(C)c1)c1nc(C)nc2sccc12 | 10.56 |
| CC(C)c1noc(CCCC(=O)NC2CCS(=O)(=O)C2)n1 (stereo unspecified) | 7.76 |
| CNS(=O)(=O)c1ccccc1N1CCN(C(C)C(N)=O)CC1 (stereo unspecified) | -9.322 |
| CN(CC(=O)NC(C)(C#N)C1CC1)Cc1nnc(C2CC2)n1C (stereo unspecified) | -18.04 |
| COc1cc(NC(=O)NC(C2CC2)C2CC2)ccc1N1CCOC1=O | -4.711 |
| CN(C)C(CNc1c(NCc2ccco2)c(=O)c1=O)c1ccccc1 (stereo unspecified) | 131.6 |
| Cc1cnn(C2(C(=O)O)CCN(c3ccncc3F)CC2)c1 | 13.66 |
| CC(C)N1CCC(CC(=O)NC[C@H]2CCc3ccccc3O2)CC1 | 10.1 |
| CS(=O)(=O)NC[C@H]1Cn2c(-c3ccc(Cl)cc3)cnc2CO1 | -25.96 |
| CCn1ccnc1CN1CCN(CCOc2ccccc2OC)CC1 | 1.541 |
| Cc1cccc(CN2CCc3ncnc(N4CCCC4)c3CC2)n1.O=C(O)C(F)(F)F | 88.17 |
| CCNc1ncc(C(=O)N[C@@H](C)[C@H](O)c2ccccc2)cn1 | -5.841 |
| O=C(c1cnccn1)N1CCC2(CCCN(Cc3ccoc3)C2)C1 (stereo unspecified) | 7.611 |
| CCc1cnc(CN(C(C)=O)C2CCN(CC3(O)CCCCC3)C2)o1 (stereo unspecified) | 86.51 |
| O=C(Nc1ccccn1)C1=NN(c2ccccc2)C(=O)CN1 | -0.4273 |
| O=S(=O)(NC[C@H]1OC[C@@H](NCc2cccs2)[C@@H]1O)c1ccccc1 | -1.267 |
| Cc1nc(N2CCOCC2)nc2c1CN(CC(=O)N(C)C)CC2 | -19.6 |
| COc1cccc(Nc2nc(C3CCCNC3)c3sc(C)c(C)n23)c1.Cl (stereo unspecified) | 119.3 |
| Cc1cccc(-c2noc([C@@H]3C[C@@H](O)CN3CC3CCCCC3)n2)c1 | 5.786 |
| COC(=O)c1cc2c(=O)[nH]c(=O)n(CCc3ccccc3)c2nc1C | -9.313 |
